The supplement of paper PMC8728848
The entries come from a sample that favours the strongest signals as a whole.

Legend:
Experiment in all cases: glycan array binding signal (z-score within array); higher = stronger binding
Details in all cases: glycan notation: IUPAC condensed, linker removed
[1] = target: Fuc(a1-2)Gal(b1-3)GlcNAc(b1-2)Man(a1-3)[Fuc(a1-2)Gal(b1-3)GlcNAc(b1-2)Man(a1-6)]Man(b1-4)GlcNAc(b1-4)GlcNAc
Outline: (§1)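 The binding signal is a Z-score computed within each array. Data were drawn from 3228 arrays in the Consortium for Functional Glycomics database, restricted to those with a known protein sequence. Scores were averaged over arrays of the same protein sequence at different concentrations or buffers, and over linkers, and negative values can be taken as non-binding.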

[2] = target: Fuc(a1-2)Gal(b1-4)[Fuc(a1-3)]GlcNAc
Outline: as §1

[3] = target: Fuc(a1-2)[Gal(a1-3)]Gal(b1-3)GalNAc
Outline: as §1

[4] = target: Fuc(a1-2)[Gal(a1-3)]Gal(b1-3)GlcNAc(b1-2)Man(a1-3)[Fuc(a1-2)[Gal(a1-3)]Gal(b1-3)GlcNAc(b1-2)Man(a1-6)]Man(b1-4)GlcNAc(b1-4)GlcNAc
Outline: as §1

[5] = target: Fuc(a1-2)[Gal(a1-3)]Gal(b1-4)GlcNAc(b1-3)GalNAc
Outline: as §1

[6] = target: Fuc(a1-2)[GalNAc(a1-3)]Gal(b1-3)GlcNAc(b1-2)Man(a1-3)[Fuc(a1-2)[GalNAc(a1-3)]Gal(b1-3)GlcNAc(b1-2)Man(a1-6)]Man(b1-4)GlcNAc(b1-4)GlcNAc
Outline: as §1

[7] = target: Fuc(a1-2)[GalNAc(a1-3)]Gal(b1-4)GlcNAc(b1-3)GalNAc
Outline: as §1

[8] = target: Fuc(a1-3)[Gal(b1-4)]GlcNAc6S
Outline: as §1

Fuc(b1-3)GlcNAc = target: Fuc(b1-3)GlcNAc
Outline: as §1

Gal(a1-3)Gal = target: Gal(a1-3)Gal
Outline: as §1

[9] = target: Gal(a1-3)Gal(b1-4)[Fuc(a1-3)]GlcNAc(b1-2)Man(a1-3)[Gal(a1-3)Gal(b1-4)[Fuc(a1-3)]GlcNAc(b1-2)Man(a1-6)]Man(b1-4)GlcNAc(b1-4)GlcNAc
Outline: as §1

Gal(a1-3)GalNAc = target: Gal(a1-3)GalNAc
Outline: as §1

[10] = target: Gal(b1-3)Gal(b1-4)GlcNAc(b1-2)Man(a1-3)[Gal(b1-3)Gal(b1-4)GlcNAc(b1-2)Man(a1-6)]Man(b1-4)GlcNAc(b1-4)GlcNAc
Outline: as §1

[11] = target: Gal(b1-3)GalNAc(a1-3)[Fuc(a1-2)]Gal(b1-4)GlcNAc
Outline: as §1

Gal(b1-3)GlcNAc = target: Gal(b1-3)GlcNAc
Outline: as §1

[12] = target: Gal(b1-3)GlcNAc(b1-2)Man(a1-3)[Gal(b1-3)GlcNAc(b1-2)Man(a1-6)]Man(b1-4)GlcNAc(b1-4)GlcNAc
Outline: as §1

[13] = target: Gal(b1-3)GlcNAc(b1-3)Gal(b1-4)GlcNAc
Outline: as §1

[14] = target: Gal(b1-4)GlcNAc(b1-2)Man(a1-3)[Gal(b1-4)GlcNAc(b1-2)Man(a1-6)]Man(b1-4)GlcNAc(b1-4)[Fuc(a1-6)]GlcNAc
Outline: as §1

[15] = target: Gal(b1-4)GlcNAc(b1-2)[Gal(b1-4)GlcNAc(b1-4)]Man(a1-3)[Gal(b1-4)GlcNAc(b1-2)Man(a1-6)]Man(b1-4)GlcNAc(b1-4)GlcNAc
Outline: as §1

[16] = target: Gal(b1-4)GlcNAc(b1-3)Gal(b1-3)GlcNAc
Outline: as §1

[17] = target: Gal(b1-4)GlcNAc(b1-3)Gal(b1-4)[Fuc(a1-3)GlcNAc(b1-6)]Gal(b1-4)Glc
Outline: as §1

[18] = target: Gal(b1-4)GlcNAc(b1-3)[Gal(b1-4)GlcNAc(b1-6)]Gal(b1-4)GlcNAc
Outline: as §1

[19] = target: Gal(b1-4)GlcNAc(b1-3)[GlcNAc(b1-6)]Gal(b1-4)GlcNAc
Outline: as §1

[20] = target: Gal3S(b1-3)[Fuc(a1-4)]GlcNAc
Outline: as §1

Gal3S(b1-4)Glc = target: Gal3S(b1-4)Glc
Outline: as §1

Gal3S(b1-4)GlcNAc6S = target: Gal3S(b1-4)GlcNAc6S
Outline: as §1

Gal6S(b1-4)GlcNAc6S = target: Gal6S(b1-4)GlcNAc6S
Outline: as §1

GalNAc(b1-4)Gal(b1-4)Glc = target: GalNAc(b1-4)Gal(b1-4)Glc
Outline: as §1

Glc(a1-4)Glc = target: Glc(a1-4)Glc
Outline: as §1

Glc(a1-6)Glc(a1-6)Glc = target: Glc(a1-6)Glc(a1-6)Glc
Outline: as §1

[21] = target: GlcNAc(a1-4)Gal(b1-4)GlcNAc(b1-3)Gal(b1-4)GlcNAc
Outline: as §1

[22] = target: GlcNAc(a1-4)Gal(b1-4)GlcNAc(b1-3)Gal(b1-4)[Fuc(a1-3)]GlcNAc(b1-3)Gal(b1-4)[Fuc(a1-3)]GlcNAc
Outline: as §1

[23] = target: GlcNAc(b1-2)[GlcNAc(b1-6)]Man(a1-6)[GlcNAc(b1-2)Man(a1-3)]Man(b1-4)GlcNAc(b1-4)GlcNAc
Outline: as §1

[24] = target: GlcNAc(b1-2)[GlcNAc(b1-6)]Man(a1-6)[GlcNAc(b1-2)Man(a1-3)][GlcNAc(b1-4)]Man(b1-4)GlcNAc(b1-4)GlcNAc
Outline: as §1

[25] = target: GlcNAc(b1-3)[GlcNAc(b1-4)][GlcNAc(b1-6)]GlcNAc
Outline: as §1

GlcNAc(b1-4)GlcNAc = target: GlcNAc(b1-4)GlcNAc
Outline: as §1

[26] = target: Man(a1-3)[Man(a1-6)]Man(b1-4)GlcNAc(b1-4)GlcNAc
Outline: as §1

[27] = target: Neu5Ac(a2-3)Gal(b1-3)GlcNAc
Outline: as §1

[28] = target: Neu5Ac(a2-3)Gal(b1-3)[Neu5Ac(a2-6)]GalNAc
Outline: as §1

[29] = target: Neu5Ac(a2-3)Gal(b1-4)GlcNAc(b1-6)[Gal(b1-3)]GalNAc
Outline: as §1

[30] = target: Neu5Ac(a2-3)Gal(b1-4)[Fuc(a1-3)]GlcNAc(b1-3)GalNAc
Outline: as §1

Neu5Ac(a2-3)GalNAc = target: Neu5Ac(a2-3)GalNAc
Outline: as §1

[31] = target: Neu5Ac(a2-6)Gal(b1-4)GlcNAc(b1-2)Man(a1-3)[Gal(b1-4)GlcNAc(b1-2)Man(a1-6)]Man(b1-4)GlcNAc(b1-4)GlcNAc
Outline: as §1

[32] = target: Neu5Ac(a2-6)Gal(b1-4)GlcNAc(b1-2)Man(a1-6)Man(b1-4)GlcNAc(b1-4)GlcNAc
Outline: as §1

[33] = target: Neu5Ac(a2-8)Neu5Ac(a2-3)[GalNAc(b1-4)]Gal(b1-4)Glc
Outline: as §1

[34] = target: Neu5Ac(a2-8)Neu5Ac(a2-8)Neu5Ac(a2-3)[GalNAc(b1-4)]Gal(b1-4)Glc
Outline: as §1

[35] = target: Neu5Ac(b2-6)Gal(b1-4)GlcNAc
Outline: as §1

[36] = target: Neu5Ac9Ac(a2-3)Gal(b1-3)GlcNAc
Outline: as §1

[37] = target: Neu5Gc(b2-6)Gal(b1-4)GlcNAc
Outline: as §1

B1: Eosinophil-derived neurotoxin (EDN) (Homo sapiens), P10153 (protein)
chain: MVPKLFTSQICLLLLLGLLAVEGSLHVKPPQFTWAQWFETQHINMTSQQCTNAMQVINNYQRRCKNQNTFLLTTFANVVNVCGNPNMTCPSNKTRKNCHHSGSQVPLIHCNLTTPSPQNISNCRYAQTPANMFYIVACDNRDQRRDPPQYPVVPVHLDRII
glycan array binding signal (z-score) [1]: 0.954 | glycan array binding signal (z-score) [2]: -0.438 | glycan array binding signal (z-score) [3]: -0.092 | glycan array binding signal (z-score) [4]: 0.666 | glycan array binding signal (z-score) [5]: -0.523 | glycan array binding signal (z-score) [6]: 0.308 | glycan array binding signal (z-score) [7]: 0.483 | glycan array binding signal (z-score) [8]: 0.272 | glycan array binding signal (z-score) (Fuc(b1-3)GlcNAc): -0.332 | glycan array binding signal (z-score) (Gal(a1-3)Gal): -0.363 | glycan array binding signal (z-score) [9]: 0.387 | glycan array binding signal (z-score) (Gal(a1-3)GalNAc): -0.593 | glycan array binding signal (z-score) [10]: 0.187 | glycan array binding signal (z-score) [11]: 0.269 | glycan array binding signal (z-score) (Gal(b1-3)GlcNAc): -0.339 | glycan array binding signal (z-score) [12]: -0.33 | glycan array binding signal (z-score) [13]: 0.648 | glycan array binding signal (z-score) [14]: 1.36 | glycan array binding signal (z-score) [15]: -0.461 | glycan array binding signal (z-score) [16]: -0.443 | glycan array binding signal (z-score) [17]: 0.142 | glycan array binding signal (z-score) [18]: 1.13 | glycan array binding signal (z-score) [19]: 1.36 | glycan array binding signal (z-score) [20]: 0.104 | glycan array binding signal (z-score) (Gal3S(b1-4)Glc): -0.269 | glycan array binding signal (z-score) (Gal3S(b1-4)GlcNAc6S): -0.506 | glycan array binding signal (z-score) (Gal6S(b1-4)GlcNAc6S): -0.122 | glycan array binding signal (z-score) (GalNAc(b1-4)Gal(b1-4)Glc): -0.211 | glycan array binding signal (z-score) (Glc(a1-4)Glc): -0.482 | glycan array binding signal (z-score) (Glc(a1-6)Glc(a1-6)Glc): 0.261 | glycan array binding signal (z-score) [21]: 12.5 | glycan array binding signal (z-score) [22]: 1.45 | glycan array binding signal (z-score) [23]: -0.199 | glycan array binding signal (z-score) [24]: 0.017 | glycan array binding signal (z-score) [25]: 0.413 | glycan array binding signal (z-score) (GlcNAc(b1-4)GlcNAc): -0.215 | glycan array binding signal (z-score) [26]: -0.552 | glycan array binding signal (z-score) [27]: -0.205 | glycan array binding signal (z-score) [28]: 0.143 | glycan array binding signal (z-score) [29]: 1.16 | glycan array binding signal (z-score) [30]: 0.955 | glycan array binding signal (z-score) (Neu5Ac(a2-3)GalNAc): 0.007 | glycan array binding signal (z-score) [31]: 1.86 | glycan array binding signal (z-score) [32]: 0.578 | glycan array binding signal (z-score) [33]: 1.66 | glycan array binding signal (z-score) [34]: -0.121 | glycan array binding signal (z-score) [35]: 0.387 | glycan array binding signal (z-score) [36]: -0.207 | glycan array binding signal (z-score) [37]: 0.153
